# Reference: the supplement of paper PMC10941209
# System: HFF
# Test: cell viability relative to DMSO control; higher = less cytotoxic
# Details: 1 µM; 72 h
# Protocol: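 Single-dose cytotoxicity screen of the MMV Pandemic Response Box at 1 uM on human foreskin fibroblasts (HFF), 72 h at 37 C. Viability measured by MTT (OD 550 nm) and normalised to the DMSO control (% survival).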
row,Compound,cell viability [%]
1,O=C(O)c1ccc(-c2ccc(O[C@H]3O[C@H](CO)[C@@H](O)[C@H](O)[C@@H]3O)cc2)cc1,63.9
2,O=C(O)CSc1cc(NS(=O)(=O)c2cccc3cccnc23)c2ccccc2c1O,59.6
3,O=P(O)(O)C(CCCc1cccc(Oc2ccccc2)c1)S(=O)(=O)O (stereo not given),74.4
4,COc1ccc(CNC(=O)C(NS(=O)(=O)c2ccc3nc(C)sc3c2)C(C)C)cc1 (stereo not given),64.5
5,O=C(CP(=O)(O)O)NCCc1cccc(Oc2ccccc2)c1,65.7
6,CC(C)C(=O)N[C@H]1[C@H]([C@H](O)[C@H](O)CO)OC(C(=O)O)=C[C@@H]1N=[N+]=[N-],56.6
7,COc1cc(Cc2cc(N)nc(N)n2)cc(OC)c1OC,65.1
8,CCC[C@@H]1C[C@@H](C(=O)N[C@@H]([C@H]2O[C@H](SC)[C@H](O)[C@@H](O)[C@H]2O)[C@H](C)Cl)N(C)C1,66.8
9,C[C@H](NC(=O)C(=O)Nc1ccccc1C(C)(C)C)C(=O)N[C@@H](CC(=O)O)C(=O)COc1c(F)c(F)cc(F)c1F,55.9
10,Nc1cc(-c2nc3ccccc3[nH]2)n[nH]c1=O,67.1
11,O=c1cc(OCc2ccccc2)ccn1Cc1ccccc1,68.5
12,Cc1c(OCC(F)(F)F)ccnc1C[S+]([O-])c1nc2ccccc2[nH]1 (stereo not given),66.4
13,C=C[C@]1(C)C[C@@H](OC(=O)CS[C@@H]2C[C@H]3CC[C@@H](C2)N3C)[C@]2(C)[C@H](C)CC[C@]3(CCC(=O)[C@H]32)[C@@H](C)[C@@H]1O,72.2
14,CCOc1noc2cc(OCCC3CCN(c4ccc(C)nn4)CC3)ccc12,53
15,Cc1nc(N(C)C(=O)Cc2ccc(-c3ccccn3)cc2)sc1S(N)(=O)=O,66.3
16,COc1c(F)c(F)cc2c(=O)c(C(=O)O)cn(C3CC3)c12,69.4
17,Cc1oncc1C(=O)Nc1ccc(C(F)(F)F)cc1,65.7
18,Cc1nc2ccc(Cl)cc2c(-c2ccccc2)c1CC(=O)O,77
19,Nc1nc(C(F)(F)F)cc2c1[nH]c(=O)n2Cc1ccccc1,65
20,Cc1onc(-c2ccccc2)c1-c1ccc(S(N)(=O)=O)cc1,66.8

row,Compound,cell viability [%]
1,CN(C)CCCNC(=O)c1ccc(-c2cc(O)c3ncccc3c2)cc1,67.8
2,C[C@H]1[C@@H](c2cccc(C(F)(F)F)c2)OC(=O)N1C(=O)NCc1cncc2ccccc12,70
3,COc1ccc(NS(=O)(=O)c2ccc(Cl)s2)cn1,72.2
4,O=C(Cc1ccccc1F)Nc1nc2ccccc2[nH]1,69.7
5,O=C(O)[C@H]1C2CCC(CC2)[C@@H]1Nc1nc(-c2c[nH]c3ncc(F)cc23)ncc1F,67
6,Cn1cncc1[C@@](N)(c1ccc(Cl)cc1)c1ccc2c(c1)c(-c1cccc(Cl)c1)cc(=O)n2C,61.1
7,CC(C)(C)NC(=O)N[C@H](C(=O)N1C[C@H]2[C@@H]([C@H]1C(=O)NC(CC1CCC1)C(=O)C(N)=O)C2(C)C)C(C)(C)C (stereo not given in full),63.4
8,COc1cc2c(O)c3c(c(-c4ccc5c(c4)OCO5)c2cc1OC)C(=O)OC3,66.8
9,Cc1ncc([N+](=O)[O-])n1CC(C)O (stereo not given),68.8
10,CCc1cc(Cc2cnc(N)nc2N)cc2c1N(C)CCC2C (stereo not given),71.9
11,O=C1NC(=S)N/C1=C\c1cc(Br)cc(Br)c1O,72.6
12,CCN(CC)CCn1c(=N)n(CC(O)COc2ccc(Cl)cc2Cl)c2ccccc21 (stereo not given),60.7
13,CC(C)Oc1ccc(-c2nc(-c3cccc4c3CC[C@@H]4NCCO)no2)cc1C#N,65.4
14,CC(C)=CCC/C(C)=C/CNCCNC1C2CC3CC(C2)CC1C3 (stereo not given),80.2
15,C[C@H]1CC[C@@]2(O)C(C)(C)[C@@H]3CC[C@@]2(C)[C@H]1C3,65.2
16,Cc1ccc(S(=O)(=O)Nc2cccc3cccnc23)cc1,84.2
17,CC(C)(C)c1cccc(-c2nc3cc(C(=N)N)ccc3[nH]2)c1O,64.8
18,Fc1ccc2c(/C=C/c3cccnc3)c[nH]c2c1,63.2
19,Clc1cc2nc(C3CCNCC3)n(Cc3ccc(CNCCc4c[nH]cn4)cc3)c2cc1Cl,65.3
20,CCCC(=O)OCCc1ccccc1,65.3
